According to PubChem BioAssay (NCATS):
Results filed as inconclusive are left out. Active and inactive are the calls of the source. Unless noted, calls come from the whole dose curve; as a rule, active = well fitted curve in the direction sought with a large enough effect; inconclusive = small, poorly fitted or top-dose-only effect, or another doubt; inactive = no such curve, though single readings can be large; an effect the other way counts as inactive or inconclusive.

Assays:
[1] = Cell Viability - LYMP1-002 - Assay at 16 hr (AID 948)
Summary of the method: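 LYMP1-002 human lymphoblastoid cells, 2500/well; 5 hr 37 C; cpd 16 hr 37 C; CellTiter-Glo 30 min RT; luminescence (ATP). Concentration-response, Hill-fit AC50. Pos ctrl tetraoctylammonium bromide.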

[2] = target: Pyruvate kinase PKM (Homo sapiens) (UniProt P14618); assay: qHTS Assay for Activators of Human Muscle Pyruvate Kinase (AID 954; active = well fitted curve in the direction sought with a large enough effect, not every such curve was filed as active)
Sequence of Pyruvate kinase PKM (Homo sapiens) (P14618 whole entry, looked up): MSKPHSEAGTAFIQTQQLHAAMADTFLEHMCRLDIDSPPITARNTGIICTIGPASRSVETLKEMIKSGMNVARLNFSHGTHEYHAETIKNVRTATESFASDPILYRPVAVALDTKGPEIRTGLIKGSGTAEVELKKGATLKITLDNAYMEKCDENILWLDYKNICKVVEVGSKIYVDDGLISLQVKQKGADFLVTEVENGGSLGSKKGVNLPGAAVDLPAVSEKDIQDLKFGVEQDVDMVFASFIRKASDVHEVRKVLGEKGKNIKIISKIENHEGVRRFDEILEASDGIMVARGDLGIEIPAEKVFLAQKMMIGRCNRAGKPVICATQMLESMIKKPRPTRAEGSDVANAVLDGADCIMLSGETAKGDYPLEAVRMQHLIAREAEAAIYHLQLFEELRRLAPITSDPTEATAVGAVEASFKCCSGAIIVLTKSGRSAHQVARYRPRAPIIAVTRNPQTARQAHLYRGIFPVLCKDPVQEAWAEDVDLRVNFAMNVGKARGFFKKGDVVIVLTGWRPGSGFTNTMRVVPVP
Summary of the method: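 Compound pinned into substrate mix (0.5 mM PEP, 0.1 mM ADP), then 0.1 nM PKM2 added; 1 h, RT. Stop/detection luciferase reagent added, luminescence read. Normalized to no-inhibition and no-enzyme or reference-inhibitor controls.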

[3] = MultiTox-Fluor Cytotoxicity Assay - LYMP1-002 - Live Cells (AID 955)
Summary of the method: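 In this qHTS viability format, lymphoblastoid cells (LYMP1-002, human) received compound for 16 hr at 37 C. Fluorogenic GF-AFC cleavage by viable cells was detected at 405/510 nm after 1 h at room temperature.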

[4] = MultiTox-Fluor Cytotoxicity Assay - LYMP1-002 - Dead Cells (AID 960); note: nearly all actives have a fitted effect of over 60% in size
Summary of the method: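 Concentration-dependent increases in membrane-leaked protease activity are quantified in LYMP1-002 cells after 16 hr treatment; values are normalized against DMSO and tetraoctylammonium bromide (15 uM) controls and AC50 derived by Hill modeling.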

[5] = MultiTox-Fluor Cytotoxicity Assay - LYMP1-003 - Dead Cells (AID 961); note: nearly all actives have a fitted effect of over 70% in size
Summary of the method: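 LYMP1-003 human lymphoblastoid cells (2500/well) exposed to compound 16 h at 37 C in complete medium; dead-cell protease read with bis-AAF-R110 fluorescence (Ex/Em 485/520) after 60 min at room temperature. Normalized to DMSO and 15 uM tetraoctylammonium bromide; AC50 from Hill fit.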

[6] = MultiTox-Fluor Cytotoxicity Assay - LYMP1-003 - Live Cells (AID 962);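 note: cytotoxic hits lower the live-cell protease signal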
Summary of the method: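 Human lymphoblastoid line LYMP1-003 in complete culture medium, treated 16 hr with titrated compounds. Viable cells quantified via cell-permeant GF-AFC substrate fluorescence; AC50 derived by Hill fitting.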

[7] = Cell Viability - LYMP1-003 - Assay at 24 hr (AID 963)
Summary of the method: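 The lymphoblastoid line was treated with titrated compounds for 24 hours, and viable cell number estimated from luciferase-based ATP luminescence.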

[8] = Cell Viability - LYMP1-003 - Assay at 40 hr (AID 964); note: series mostly up to about 92 µM; nearly all actives have a fitted effect of over 60% in size
Summary of the method: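 Acute toxicity is scored as a concentration-dependent loss of intracellular ATP in LYMP1-003 cells (2500/well, complete medium) after 40 hr at 37 C, measured by CellTiter-Glo luminescence; AC50 values derive from standard Hill modelling.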

[9] = target: Pyruvate kinase (Leishmania mexicana) (UniProt Q27686); assay: qHTS Validation Assay for Activators of Leishmania Mexicana Pyruvate Kinase (AID 959)
Sequence of Pyruvate kinase (Leishmania mexicana) (Q27686 2-499 E452W): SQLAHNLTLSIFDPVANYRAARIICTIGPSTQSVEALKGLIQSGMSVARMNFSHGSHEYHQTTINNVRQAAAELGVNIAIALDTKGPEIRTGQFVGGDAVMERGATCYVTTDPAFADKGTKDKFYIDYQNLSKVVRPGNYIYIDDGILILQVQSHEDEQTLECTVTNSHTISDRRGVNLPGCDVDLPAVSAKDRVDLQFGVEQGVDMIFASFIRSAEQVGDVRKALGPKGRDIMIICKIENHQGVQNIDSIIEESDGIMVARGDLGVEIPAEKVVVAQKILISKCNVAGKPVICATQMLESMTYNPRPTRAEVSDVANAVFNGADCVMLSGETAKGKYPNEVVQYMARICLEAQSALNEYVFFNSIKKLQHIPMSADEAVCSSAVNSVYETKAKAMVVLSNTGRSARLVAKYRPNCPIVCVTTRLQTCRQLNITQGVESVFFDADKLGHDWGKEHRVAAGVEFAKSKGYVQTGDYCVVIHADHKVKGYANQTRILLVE
Summary of the method: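 qHTS eight-point titrations against 0.2 nM LmPYK (E451W) in imidazole buffer pH 7.2 with 0.5 mM PEP, 0.1 mM ADP; 1 h, room temperature. Readout: PKLight luminescence, normalized to neutral DMSO wells.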

Measured: Potency

N[C@@H](Cc1c[nH]c2ccc(O)cc12)C(=O)O
inactive: [1] | [2] | [3] | [4] | [5] | [6] | [7] | [8]

Nc1nnc(-c2cccc(Cl)c2Cl)c(N)n1
inactive: [2]

Cn1c(=O)c2c(ncn2C)n(C)c1=O
inactive: [1] | [2] | [3] | [4] | [5] | [6] | [7] | [8]

CCCCc1oc2ccccc2c1C(=O)c1cc(I)c(OCCN(CC)CC)c(I)c1
inactive: [2]

CNCCCC12CCC(c3ccccc31)c1ccccc12
inactive: [2]

Cc1ccc(-c2cc(C(F)(F)F)nn2-c2ccc(S(N)(=O)=O)cc2)cc1
inactive: [1] | [3] | [5] | [6] | [7] | [8]

CCC1(c2ccccc2)C(=O)NCNC1=O
inactive: [1] | [2] | [3] | [4] | [5] | [6] | [7] | [8]

COc1ccc2c(c1)c(CC(=O)O)c(C)n2C(=O)c1ccc(Cl)cc1
inactive: [1] | [2] | [3] | [4] | [5] | [6] | [7] | [8]

NS(=O)(=O)c1cc2c(cc1Cl)NCNS2(=O)=O
inactive: [1] | [2] | [3] | [5] | [6] | [7] | [8]

O=c1[nH]cc(F)c(=O)[nH]1
inactive: [1] | [2] | [3] | [4] | [5] | [6] | [7]

Cc1cn([C@H]2C=C[C@@H](CO)O2)c(=O)[nH]c1=O
inactive: [1] | [2] | [3] | [4] | [5] | [6] | [7] | [8]

NC(=O)OCC(COC(N)=O)c1ccccc1
inactive: [2]

Cn1c(=O)c2[nH]cnc2n(C)c1=O
inactive: [1] | [2] | [3] | [4] | [5] | [6] | [7] | [8]

NCCCCCC(=O)O
inactive: [2]

COc1ccc(C2CNC(=O)C2)cc1OC1CCCC1 (stereo unspecified)
inactive: [2]

Clc1ccc(C(c2ccccc2Cl)C(Cl)Cl)cc1 (stereo unspecified)
inactive: [1] | [2] | [3] | [4] | [5] | [6] | [7] | [8]

O=C(c1ccc(F)cc1)C1CCN(CCn2c(=O)[nH]c3ccccc3c2=O)CC1
inactive: [2]

OCCN1CCN(CCCN2c3ccccc3Sc3ccc(C(F)(F)F)cc32)CC1
inactive: [2]

O=c1c(-c2ccc(O)cc2)coc2cc(O)cc(O)c12
inactive: [1] | [2] | [3] | [9] | [4] | [5] | [6] | [7] | [8]

NCCS(=O)(=O)O
inactive: [1] | [2] | [3] | [4] | [5] | [6] | [7] | [8]

COc1ccc2[nH]cc(CCNC(C)=O)c2c1
inactive: [1] | [2] | [3] | [4] | [5] | [6] | [7] | [8]

OCCN(CCO)c1nc(N2CCCCC2)c2nc(N(CCO)CCO)nc(N3CCCCC3)c2n1
inactive: [2]

C[C@](N)(Cc1ccc(O)c(O)c1)C(=O)O
inactive: [2]

Nc1c2c(nc3ccccc13)CCCC2
inactive: [1] | [2] | [3] | [4] | [5] | [6] | [7] | [8]

Nc1ccn([C@H]2CC[C@@H](CO)O2)c(=O)n1
inactive: [1] | [2] | [3] | [4] | [5] | [6] | [7] | [8]

CC(C)C(=O)Nc1ccc([N+](=O)[O-])c(C(F)(F)F)c1
inactive: [1] | [2] | [3] | [5] | [6] | [7] | [8]

Cc1cn([C@H]2C[C@H](N=[N+]=[N-])[C@@H](CO)O2)c(=O)[nH]c1=O
inactive: [1] | [3] | [4] | [5] | [6] | [7] | [8]

CS(=O)(=O)Nc1ccc([N+](=O)[O-])cc1Oc1ccccc1
inactive: [2]

COC(=O)Nc1nc2ccc(C(=O)c3cccs3)cc2[nH]1
inactive: [2]

Cn1cnc2c1c(=O)[nH]c(=O)n2C
inactive: [2]

CN(C)C(=O)C(CCN1CCC(O)(c2ccc(Cl)cc2)CC1)(c1ccccc1)c1ccccc1
inactive: [2]

COc1ccc(CCN(C)CCCC(C#N)(c2ccc(OC)c(OC)c2)C(C)C)cc1OC (stereo unspecified)
inactive: [1] | [3] | [4] | [5] | [6] | [7] | [8]

CC(C)NCC(O)c1ccc(O)c(O)c1 (stereo unspecified)
inactive: [1] | [3] | [4] | [5] | [6] | [7]

O=C(C1CCCCC1)N1CC(=O)N2CCc3ccccc3C2C1 (stereo unspecified)
inactive: [2]

CC(COc1ccccc1)N(CCCl)Cc1ccccc1 (stereo unspecified)
inactive: [1] | [3] | [4] | [5] | [6] | [7] | [8]
